# Where a name gives a salt, the structure may show the parent alone. Values without a mark were called inactive.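 The calls were made as follows: for the amine columns active = adjusted P below 0.05 in both replicates with a change the same way and a mean fold change under 0.8 or over 1.25; inactive = the rest.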
# Tested on: Klebsiella aerogenes DSM 30053
# Experiment: fold change of Putrescine concentration vs plate DMSO controls (fold change (ratio)); higher = more amine produced, active = hit call of the paper (significant change in both replicates, either direction)
# Conditions: incubation time: 27 h, anaerobic, 37 °C
# In short: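 Anaerobic mGAM cultures of four gut bacterial strains were grown at 37 °C for 27 h in 80 µL wells, starting at OD 0.1 before 1:1 dilution. Compounds were at 20 µM final (sweeteners 50 µM). Whole cultures were extracted with cold acetonitrile/methanol containing 0.1% formic acid and centrifuged. Amines were quantified by LC–triple-quadrupole MS (dynamic MRM) against external calibration curves and drift-corrected within batch. Each value is the fold change versus plate DMSO controls, averaged over 2 biological replicates.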
row,Structure (SMILES),fold change of Putrescine concentration
1,CN(CCOc1ccc(NS(C)(=O)=O)cc1)CCc1ccc(NS(C)(=O)=O)cc1 [Dofetilide] (20 µM),0.984
2,COc1cc2nc(N3CCN(C(=O)c4ccco4)CC3)nc(N)c2cc1OC [Prazosin hydrochloride] (20 µM),1.02
3,CCc1c2c(nc3ccc(OC(=O)N4CCC(N5CCCCC5)CC4)cc13)-c1cc3c(c(=O)n1C2)COC(=O)[C@]3(O)CC [Irinotecan hydrochloride trihydrate] (20 µM),1
4,O=C(O)CCNC(=O)c1ccccc1 [Betamipron] (20 µM),1
5,Cc1cc(C(C)(C)CC(C)(C)C)ccc1OCCOCC[N+](C)(C)Cc1ccccc1 [Methyl benzethonium chloride] (20 µM),1.01
6,CCN1CCN(C(=O)N[C@@H](C(=O)N[C@@H]2C(=O)N3C(C(=O)O)=C(CSc4nnnn4C)CS[C@H]23)c2ccc(O)cc2)C(=O)C1=O [Cefoperazone dihydrate] (20 µM),0.86
7,CN(C)CCCN1c2ccccc2CCc2ccccc21 [Imipramine hydrochloride] (20 µM),0.943
8,CCOC(=O)C1=C(C)NC(C)=C(C(=O)OC)C1c1cccc(Cl)c1Cl (centres undefined) [Felodipine] (20 µM),0.97
9,CCOC(=O)C1=C(COCCN)NC(C)=C(C(=O)OC)C1c1ccccc1Cl (centres undefined) [Amlodipine] (20 µM),1.03
10,O=C(O)c1cn(C2CC2)c2cc(N3CCNCC3)c(F)cc2c1=O [Ciprofloxacin hydrochloride monohydrate] (20 µM),0.573
11,Nc1ccn([C@@H]2CS[C@H](CO)O2)c(=O)n1 [Lamivudine] (20 µM),1.03
12,COc1ccc(CCN(C)CCCC(C#N)(c2ccc(OC)c(OC)c2)C(C)C)cc1OC (centres undefined) [Verapamil hydrochloride] (20 µM),0.906
13,CC[C@]12CCCN3CCc4c(n(c5ccccc45)[C@@](O)(C(=O)OC)C1)[C@@H]32 [Vincamine] (20 µM),1
14,Cc1noc(NS(=O)(=O)c2ccc(N)cc2)c1C [Sulfisoxazole] (20 µM),1.02
15,O=C1CN(/N=C/c2ccc([N+](=O)[O-])o2)C(=O)N1 [Nitrofurantoin] (20 µM),0.962
16,C=C[C@H]1CN2CC[C@H]1C[C@@H]2[C@@H](O)c1ccnc2ccc(OC)cc12 [Quinidine hydrochloride monohydrate] (20 µM),1.05
17,O=C1C(CC[S+]([O-])c2ccccc2)C(=O)N(c2ccccc2)N1c1ccccc1 (centres undefined) [Sulfinpyrazone] (20 µM),1.04
18,CCCCCCCCNC(C)C(O)c1ccc(SC(C)C)cc1 (centres undefined) [Suloctidil] (20 µM),0.977
19,CC(=O)Nc1ccc(O)cc1 [Acetaminophen] (20 µM),1
20,CC(C)(c1cc(Br)c(O)c(Br)c1)c1cc(Br)c(O)c(Br)c1 (20 µM),1.01

row,Structure (SMILES),fold change of Putrescine concentration
1,CCn1cc(C(=O)O)c(=O)c2cc(F)c(N3CCN(C)CC3)cc21 [Pefloxacin] (20 µM),1.05
2,Nc1ncn(C2OC(CO)C(O)C2O)c(=O)n1 (centres undefined) [Azacytidine-5] (20 µM),1.01
3,COc1cc(Cc2cnc(N)nc2N)cc(OC)c1OC [Trimethoprim] (20 µM),1.22
4,Cc1ccc(NC(=O)c2ccc(CN3CCN(C)CC3)cc2)cc1Nc1nccc(-c2cccnc2)n1 [Imatinib] (20 µM),0.962
5,C[C@H]1[C@H](NC(=O)/C(=N\OC(C)(C)C(=O)O)c2csc(N)n2)C(=O)N1S(=O)(=O)O [Aztreonam] (20 µM),1.13
6,Nc1nc2c(ncn2COCCO)c(=O)[nH]1 [Acyclovir] (20 µM),0.983
7,CC(C)/N=c1\cc2n(-c3ccc(Cl)cc3)c3ccccc3nc-2cc1Nc1ccc(Cl)cc1 [Clofazimine] (20 µM),1.04
8,Cc1nnc(SCC2=C(C(=O)O)N3C(=O)[C@@H](NC(=O)Cn4cnnn4)[C@H]3SC2)s1 [Cefazolin sodium salt] (20 µM),1.03
9,C[C@H](CS)C(=O)N1CCC[C@H]1C(=O)O [Captopril] (20 µM),1
10,"CN1[C@@H]2CC[C@H]1CC(OC(=O)C(O)c1ccccc1)C2 (mixture of isomers) [(R,S) Homatropine hydrobromide] (20 µM)",0.995
11,Cc1cnc(NC(=O)C2=C(O)c3ccccc3S(=O)(=O)N2C)s1 [Meloxicam] (20 µM),0.995
12,"CC(C)Cc1ccc([C@H](C)C(=O)O)cc1 [(S,+) Ibuprofen] (20 µM)",1.03
13,COc1c(N2C[C@@H]3CCCN[C@@H]3C2)c(F)cc2c(=O)c(C(=O)O)cn(C3CC3)c12 [Moxifloxacin] (20 µM),0.915
14,CCN(CC)CCNC(=O)c1ccc(N)cc1 [Procainamide hydrochloride] (20 µM),0.987
15,Clc1ccccc1CN1CCc2sccc2C1 [Ticlopidine hydrochloride] (20 µM),0.989
16,CCC(C)C(C(=O)OCC[N+](C)(CC)CC)c1ccccc1 (centres undefined) [Valethamate bromide] (20 µM),1.02
17,O=C(O)[C@H]1/C(=C/CO)O[C@@H]2CC(=O)N21 [Clavulanate potassium salt] (20 µM),1
18,CC(C)(C)CC(C)(C)c1ccc(OCCOCC[N+](C)(C)Cc2ccccc2)cc1 [Benzethonium chloride] (20 µM),1.01
19,CO/N=C(\C(=O)N[C@@H]1C(=O)N2C(C(=O)O)=C(C[N+]3(C)CCCC3)CS[C@H]12)c1csc(N)n1 [Cefepime hydrochloride] (20 µM),0.361 (active)

# Source: the supplement of paper PMC12494721
